# Structures can show the parent of a compound that is named as a salt.
# System: RIVA
# Assay: growth inhibition by drug alone (1 - RLU/untreated control) (fraction); higher = stronger inhibition
# Conditions: 177Lu-lilotomab satetraxetan 0 ug/ml
# Procedure: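 RIVA (RI-1) ABC-DLBCL cells were pretreated or not for 18 h with 0.5 ug/ml 177Lu-lilotomab satetraxetan (600 MBq/mg), washed and seeded (3000 cells/well) on 384-well plates pre-printed with the Selleck Cambridge Cancer Compound library. Viability was read by RealTime-Glo luminescence on days 3-6 after seeding. Effect = 1 - RLU/mean RLU of the 48 untreated no-drug control wells per plate; Bliss score = (M-E)/(1-Fa).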
SMILES,"growth inhibition by drug alone (10 nM, time (day): 3)","growth inhibition by drug alone (10 nM, time (day): 4)","growth inhibition by drug alone (10 nM, time (day): 5)","growth inhibition by drug alone (10 nM, time (day): 6)","growth inhibition by drug alone (100 nM, time (day): 3)","growth inhibition by drug alone (100 nM, time (day): 4)","growth inhibition by drug alone (100 nM, time (day): 5)","growth inhibition by drug alone (100 nM, time (day): 6)"
Nc1nc2[nH]cc(CCc3ccc(C(=O)N[C@@H](CCC(=O)O)C(=O)O)cc3)c2c(=O)[nH]1 [Pemetrexed],-0.121,-0.198,-0.281,-0.489,-0.293,-0.377,-0.377,-0.54
COc1cc(Nc2ncc(F)c(Nc3ccc4c(n3)NC(=O)C(C)(C)O4)n2)cc(OC)c1OC [R406(free base)],0.0167,-0.0293,-0.017,-0.0464,-0.368,-0.333,-0.353,-0.462
COc1cccc2c1C(=O)c1c(O)c3c(c(O)c1C2=O)C[C@@](O)(C(=O)CO)C[C@@H]3O[C@H]1C[C@H](N)[C@@H](O)[C@H](C)O1 [Epirubicin Hydrochloride],-0.0808,0.0051,0.0307,0.0473,0.436,0.719,0.848,0.91
O=C(O)c1ccc(-c2c[nH]c3ncc(-c4ccccc4)cc23)cc1C1CCCC1,-0.0813,-0.122,-0.138,-0.797,-0.515,-0.371,-0.364,-0.433
Cn1cnc2c(F)c(Nc3ccc(Br)cc3Cl)c(C(=O)NOCCO)cc21 [AZD6244 (Selumetinib)],0.0177,-0.0269,-0.137,-0.558,-0.313,-0.239,-0.319,-0.531

# From the supplement of paper PMC6897291
